This note sets out measurements from the supplement of paper PMC6522484.

The test system of experiment [1] is DLD1. Description: cell viability (CellTiter-Glo) relative to plate median (fraction of plate median); higher = more viable cells. Conditions: 5 µM; treatment time 24 h; reporter: 7TFP. The procedure, abridged: (§1)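 Library compounds, at a final 5 µM, stayed on reporter cells for 24 h. The cells were colorectal cancer lines stably transduced with lentiviral TCF/Wnt firefly luciferase reporters, seeded in 384-well plates 24 h before dosing. Firefly luciferase or CellTiterGlo luminescence from parallel plates was normalised to the plate median in webcellHTS2 (additive, no log transformation), and two independent replicates were averaged.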
On the technique in general: In ATP-based viability assays light output follows the ATP content of the culture.

The subject of a further experiment is HCT116. Described as above. Conditions: 5 µM; treatment time 24 h; reporter: TCF4/Wnt. The procedure, abridged: as §1
The subject of experiment [2] is SW480. The description is as above. Conditions: 5 µM; treatment time 24 h; reporter: 7TFP. The procedure, abridged:
as §1

Experiment [3] relates to DLD1. The experiment in a line: TCF/Wnt firefly luciferase reporter signal relative to plate median (fraction of plate median); higher = higher Wnt reporter signal. Conditions: 5 µM; treatment time 24 h; reporter: 7TFP. The procedure, abridged: as §1
(Reporter assays use an easily measured gene product as a stand-in for the process of interest.)

In experiment [4] the test system is SW480. The description is as above. To be noted: 5 µM; treatment time 24 h; reporter: 7TFP. In short, it runs like this:
as §1

± gives the standard deviation of the averaged measurements.

Turning to `C[C@@H]1Cc2cc(O)cc(O)c2C(=O)O1` [6-Hydroxymellein], the results for the cell viability in the experiment with DLD1 [1], with HCT116 and with SW480 [2] were 0.98 ± 0.0071, 0.987 ± 0.018 and 1.015 ± 0.0071, respectively. Besides, the “TCF/Wnt firefly luciferase reporter signal” value in the experiment on DLD1 [3] is 0.927 ± 0.1; in the experiment with SW480 [4] it was 0.974 ± 0.037.
`CC(Oc1ccccc1)C(=O)N[C@@H]1C(=O)N2[C@@H]1SC(C)(C)[C@@H]2C(=O)O` (stereo not given in full): the cell viability in the experiment on DLD1 [1] was 0.97 ± 0.032; in the experiment with HCT116 it was 0.928 ± 0.022; in the experiment with SW480 [2], 0.9865 ± 0.00071. The “TCF/Wnt firefly luciferase reporter signal” value in the experiment with DLD1 [3] is 1.07 ± 0.071; with SW480 [4] it was 1.065 ± 0.0071.
For `COc1cc2c(cc1OC)C(=O)OC2`, in that order: 0.982 ± 0.054, 1.12, 1.025 ± 0.0071, 1.22 ± 0.014 and 1.06 ± 0.014.
As for `COC(=O)[C@H]1[C@H]2C[C@H]3c4[nH]c5ccccc5c4CCN3C[C@@H]2CC[C@@H]1O`, the cell viability with DLD1 [1] came out at 0.988 ± 0.06; in the experiment with HCT116, 0.984 ± 0.066; in the experiment on SW480 [2], 1.06 ± 0.014. Besides, the “TCF/Wnt firefly luciferase reporter signal” value in the experiment on DLD1 [3] amounted to 1.01 ± 0.039; with SW480 [4], 1.06 ± 0.028.
Take `CC(=O)N[C@@H](CS)C(=O)O`: the figures for the cell viability with DLD1 [1], with HCT116 and in the experiment on SW480 [2] were 0.994 ± 0.037, 0.988 ± 0.12 and 0.993 ± 0.0042, respectively. The results for the “TCF/Wnt firefly luciferase reporter signal” value in the experiment on DLD1 [3] and with SW480 [4] were 1.1 ± 0.14 and 1.07 ± 0.16, respectively.
In the case of `CC(=O)c1oc(C)c2c1C(=O)c1cccc(O)c1C2=O` [Bhimamycin B], the figures for the cell viability in the experiment with DLD1 [1], in the experiment with HCT116 and in the experiment on SW480 [2] were 0.955 ± 0.019, 1.01 ± 0.015 and 0.9505 ± 0.00071, respectively. The entries for the “TCF/Wnt firefly luciferase reporter signal” value in the experiment on DLD1 [3] and with SW480 [4] were 1.02 ± 0.035 and 1.1 ± 0.028, respectively.
Regarding `COc1ccc([C@@H]2Sc3ccccc3N(CCN(C)C)C(=O)[C@@H]2OC(C)=O)cc1`, the cell viability amounted to 0.931 ± 0.17 in the experiment on DLD1 [1], 0.975 ± 0.028 with HCT116 and 1.01 ± 0.033 in the experiment with SW480 [2]. The figures for the “TCF/Wnt firefly luciferase reporter signal” value in the experiment on DLD1 [3] and in the experiment on SW480 [4] were 0.883 ± 0.029 and 0.989 ± 0.059, respectively.
For `COc1ccc([C@@H]2CC(=O)c3c(O)cc(O[C@@H]4O[C@H](CO[C@@H]5O[C@@H](C)[C@H](O)[C@@H](O)[C@H]5O)[C@@H](O)[C@H](O)[C@H]4O)cc3O2)cc1O`, in that order: 0.995 ± 0.0014, 0.973 ± 0.038, 1.02 ± 0.014, 1.04 ± 0.17 and 0.988 ± 0.031.
Regarding `c1ccc(-c2ccc(C(c3ccccc3)n3ccnc3)cc2)cc1` (stereo not given), the cell viability was 1.03 ± 0.035 in the experiment with DLD1 [1], 1.01 ± 0.026 with HCT116 and 0.965 ± 0.011 with SW480 [2]. In addition, the “TCF/Wnt firefly luciferase reporter signal” value stood at 0.938 ± 0.016 in the experiment with DLD1 [3] and 0.923 ± 0.033 in the experiment with SW480 [4].
Take `C=C(C)[C@@H]1C[C@H](O)[C@]2(C(=O)O[C@@H]3O[C@H](CO[C@@H]4O[C@H](CO)[C@@H](O[C@@H]5O[C@@H](C)[C@H](O)[C@@H](O)[C@H]5O)[C@H](O)[C@H]4O)[C@@H](O)[C@H](O)[C@H]3O)CC[C@]3(C)[C@H](C[C@H]4OC(=O)C[C@@H](O)[C@]5(C)[C@@H]4[C@@]3(C)CC[C@H]5C(=C)C)[C@@H]12` [22alpha-hydroxychiisanoside (4)]: the cell viability stood at 0.87 ± 0.055 with DLD1 [1], 0.878 ± 0.06 in the experiment on HCT116 and 0.937 ± 0.033 in the experiment with SW480 [2]. The figures for the “TCF/Wnt firefly luciferase reporter signal” value in the experiment with DLD1 [3] and with SW480 [4] were 0.803 ± 0.0042 and 0.951 ± 0.029, respectively.
For the molecule `Cn1cnc2c1c(=O)[nH]c(=O)n2C`, the cell viability in the experiment on DLD1 [1] turned out to be 1.04 ± 0.028; in the experiment with HCT116 it was 1.16 ± 0.092; in the experiment with SW480 [2], 1.03 ± 0.035. Moreover, the “TCF/Wnt firefly luciferase reporter signal” value was found to be 1.17 with DLD1 [3] and 1.09 ± 0.028 in the experiment on SW480 [4].
For `CC1(C)C(=O)[C@H]2C[C@]3(O)C4=CC(=O)O[C@@H](c5ccoc5)[C@@]4(C)CCC3[C@](C)(C2=O)[C@H]1CC(=O)O` (stereo not given in full), in that order: 1.085 ± 0.0071, 1.1 ± 0.064, 1.05 ± 0.028, 1.11 ± 0.099 and 0.972 ± 0.083.
For `C[N+](C)(C)CC(O)CC(=O)[O-]` (stereo not given), in that order: 0.976 ± 0.03, 1.07 ± 0.14, 0.9395 ± 0.00071, 1.14 ± 0.014 and 0.902 ± 0.1.
